NTMT1 inhibitor – inhibitors of human N-terminal methyltransferase NTMT1. AID 1645870. 2.5% of 59,000 active. NTMT1 MTase-Glo SAH luminescence, purified enzyme. Potency, µM (titrated, usually from 114 µM), without a hit: at the top dose activity change, negative = inhibition, actives largely listed as inhibitors;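 note: potency is the fitted concentration of half-maximal effect; plate controls were DMSO vehicle for no effect and no enzyme for full effect; nearly all actives have a fitted effect of over 65% in size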
DRV1 agonist – activates human resolvin D1 receptor GPR32; O75388; CHO-K1 GPR32 beta-arrestin PathHunter luminescence, 90 min; zero percent set by DMSO-only wells; activation, % at 76.9 µM; 2.5% of 48,000 active; AID 1346428;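 active = activation of at least 60% and not above a set upper limit, about 1 call in 100 departs from these limits; inconclusive = activation of 40% to 60%, or above that upper limit; inactive = activation under 40%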; note: 0% is about no effect
Target sequence (O75388 whole entry, looked up): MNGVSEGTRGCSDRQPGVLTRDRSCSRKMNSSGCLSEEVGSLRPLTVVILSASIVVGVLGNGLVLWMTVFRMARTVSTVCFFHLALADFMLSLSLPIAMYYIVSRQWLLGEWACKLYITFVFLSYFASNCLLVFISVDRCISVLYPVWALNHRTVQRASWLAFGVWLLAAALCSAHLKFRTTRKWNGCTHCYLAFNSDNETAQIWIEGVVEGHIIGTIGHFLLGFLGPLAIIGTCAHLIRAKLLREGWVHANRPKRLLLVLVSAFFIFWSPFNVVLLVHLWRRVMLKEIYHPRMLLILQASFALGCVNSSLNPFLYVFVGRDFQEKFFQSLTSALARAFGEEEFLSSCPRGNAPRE
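CHO-K1 cells stably expressing ProLink-tagged GPR32 and Enzyme Activator-tagged beta-arrestin were seeded at 2,500 cells/well overnight, exposed to compounds for 90 min at 37 °C, then read by beta-Gal complementation chemiluminescence after 1 h detection reagent.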
FH mod – Identification of activators of human fumarate hydratase by quantitative high-throughput screening; Fumarate hydratase, mitochondrial (Homo sapiens), P07954; FH coupled MDH/diaphorase resazurin fluorescence, 15 min; Potency, µM (highest dose often 79.9 µM), without a hit: at the highest dose activity change, negative = inhibition, hits mostly inhibitors; 0.22% of 54,000 active; AID 1347055, 2019; note: potency is the fitted concentration of half-maximal effect; % is set by controls: 0 for no effect and ±100 for the full control effect; the screen sought activators but most active calls are inhibition curves; nearly all actives have a fitted effect of over 45% in size
GALK inhibitor – GALK (human) enzyme inhibition; P51570; recombinant GALK, Kinase-Glo ATP luminescence, 1 h; Potency, µM (top dose mostly 57.5 µM), inactives show at the highest dose activity, negative = inhibition, actives largely listed as inhibitors; 44,000 tested, under 10 active; AID 1347072;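 note: plate controls were full GALK reaction for no effect and reaction lacking GALK for full effect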
Target sequence (P51570 whole entry, looked up): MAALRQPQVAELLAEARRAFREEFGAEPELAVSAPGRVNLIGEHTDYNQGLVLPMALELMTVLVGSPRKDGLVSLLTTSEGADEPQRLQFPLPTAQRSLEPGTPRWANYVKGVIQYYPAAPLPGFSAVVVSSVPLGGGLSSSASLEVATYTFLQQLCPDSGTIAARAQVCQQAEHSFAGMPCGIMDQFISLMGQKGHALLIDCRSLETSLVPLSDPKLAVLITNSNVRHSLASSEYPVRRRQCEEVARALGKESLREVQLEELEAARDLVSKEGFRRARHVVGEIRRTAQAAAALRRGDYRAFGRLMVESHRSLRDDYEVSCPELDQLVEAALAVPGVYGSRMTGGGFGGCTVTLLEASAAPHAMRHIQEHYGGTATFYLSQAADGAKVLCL
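Luminescent ATP-depletion readout (Kinase-Glo Plus, 10 min) after 1 h RT reaction of 5 nM GALK, 35 uM ATP, 100 uM galactose, pH 8.0 HEPES buffer. Decreased kinase activity scored as inhibition.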
TSG101-PTAP inh – inhibitors of HIV-1 PTAP binding to human TSG101, validation; Q99816; Potency, µM (highest dose often 115 µM), actives largely listed as inhibitors; 44,000 tested, under 10 active; Fluorescence polarization, FITC-PTAP peptide/Tsg101, 20 min; note: potency is the fitted concentration of half-maximal effect; 0% is about no effect
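FITC-labeled PTAP peptide (50 nM final) binding to Tsg101 binding domain (10 uM final) read by fluorescence polarization after 20 min at r.t. in HEPES pH 7.5 buffer. Actives by CRC class, <25 µM.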
B2AR arrestin ag – ADRB2 beta-arrestin recruitment. 44,000 tested, under 10 active. Potency, µM (titrated, usually from 46.1 µM), most hits filed as activators. HTLA Tango cells, beta-arrestin recruitment, luciferase luminescence, 18 h. P07550;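 note: potency is the fitted concentration of half-maximal effect; 0% = DMSO and full agonism = EC100 isoproterenol or metaproterenol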
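Tango cells (recombinant beta2-AR, beta-arrestin, tTA-driven luciferase), 1500/well in DMEM 1% FBS, treated 18 h at 37 °C with compounds up to 46 µM; luciferin mix added, luminescence read after 15 min; %activity curves fitted and curve-classed.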
* marks the source's active call; other numbers are inactive results; i = inactive; ? = inconclusive; · = not tested or not shown; ! = a repeat was not active; [ ] = another dose, or the depositor's remark. Only some compounds are listed: those with a hit (about 3.7% of all), similar ones and a draw of the others. Unless noted, calls come from the whole dose curve; as a rule, active = well fitted curve in the direction sought with a large enough effect; inconclusive = small, poorly fitted or top-dose-only effect, or another doubt; inactive = no such curve, though single readings can be large; an effect the other way counts as inactive or inconclusive.

SMILES | NTMT1 inhibitor | DRV1 agonist | FH mod | GALK inhibitor | TSG101-PTAP inh | B2AR arrestin ag
O=C(NCCO)c1ccc(-c2nnc(Nc3ccc(OC(F)(F)Cl)cc3)c3ccccc23)cc1 | 9% | 66* | ? | 7% | i | i
O=Nc1ccc2oc(=O)ccc2c1 | · | -15 | 1µM* | · | · | ·
Cc1cc(C(=O)N2CCCCc3ccccc32)ccc1CNC(=O)N1CCC[C@H]1C(=O)N(C)C | -2%[57.5 µM] | · | 9% | · | · | ·
CN(C)CCOc1ccc(-c2nc(-c3ccc4c(c3)CC/C4=N/O)c(-c3ccncc3)[nH]2)cc1 | 25µM* | · | 2% | · | · | ·
COc1ccc(OC)c(NC(=O)C2CCN(S(=O)(=O)c3ccc4c(c3)CCCC(=O)N4)CC2)c1 | 2% | 72* | -3% | 2% | i | i
Cc1ccc(-c2ccc(CCC(=O)O)n2-c2cccc(O)c2)cc1 | 79µM* | 0 | -31% | -2% | i | i
CC(C)C(CO)Nc1nc(Nc2ccc(C(=O)O)c(Cl)c2)c2ncn(C(C)C)c2n1 (centres undefined) | 3%[57.5 µM] | · | -3% | · | · | ·
CC(C)c1ccc(Cn2ccc3c4c(N)nc(NC5CC5)nc4ccc32)cc1 | 25µM*! | · | -10%[53.3 µM] | · | · | ·
Cc1cc(Br)ccc1NC(=O)C1CCN(S(=O)(=O)c2ccc(Br)s2)CC1 | -6% | 26 | -5% | 0% | i | i
O=C(O)C[C@H](O)C[C@H](O)/C=C/c1c(C2CC2)nc2ccccc2c1-c1ccc(F)cc1 | 40µM*! | · | 10% | · | · | ·
Cc1ccc(Cl)cc1-n1ncc2c(NC3CCCCC3)ncnc21 | -3% | 68* | -18% | -6% | i | i
COc1ccc(C(Nc2ccccn2)c2ccc3ccc(C)nc3c2O)cc1C (centres undefined) | 11% | 90* | 12% | 0% | i | i
O=C(NCc1ccco1)c1c[nH]c2ccc(S(=O)(=O)Nc3ccc(F)cc3F)cc2c1=O | -2% | 63* | ? | 0% | i | i
COc1ccc(-c2nc(SCC(=O)c3ccc(Br)cc3)n[nH]2)cc1 | -5% | 114* | -10% | 10% | i | i
Cc1cc(C)c2c(N)c(C(=O)Nc3ccccc3C(F)(F)F)sc2n1 | 2% | 89* | -6% | -1% | i | i
CC(CC(=O)NCc1ccc(Cl)cc1Cl)CC1=NS(=O)(=O)c2ccccc2N1 (centres undefined) | 15% | 66* | 3% | 1% | i | i
Cc1c2cnn(-c3ccccc3)c(=O)c2c(C)n1CC(=O)N1CCN(c2ccc(F)cc2)CC1 | ? | 0 | -6% | 0% | i | i
Cc1ccc(NC(=O)CN2C(=O)N/C(=C\c3cccn3-c3ccc(C(=O)NOCc4ccccc4)cc3)C2=O)cc1 | 17% | · | · | · | · | ·
Cc1ccc(-c2ccc(=O)n(CC(=O)NCCC3CC3)n2)cc1 | 14% | · | · | · | · | ·
CN1CCN(C(=O)c2cccc(-c3ccc(CNc4ccc(N5CCN(C(=O)OC(C)(C)C)CC5)cc4)o3)c2)CC1 | -27% | · | · | · | · | ·
Cc1cc(S(=O)(=O)Nc2ccc(O)c(Sc3nc4ccccc4s3)c2)ccc1Cl | -9% | 101* | ? | 0% | i | i
Cc1cc2n(n1)CCC(=O)N2Cc1ccc(C(=O)Nc2cccc(C(F)(F)F)c2)cc1 | -19% | 28 | -5% | 0% | i | i
CC(C)CCn1c(CN2CCN(C(=O)C(C)C)CC2)nc2c1c(=O)n(C)c(=O)n2C | 9% | · | · | · | · | ·
CC(C)n1nc(Cc2cccc3ccccc23)c2c(N)ncnc21 | ? | · | -9% | · | · | ·
O=c1[nH]c(=S)[nH]c(-c2ccccc2)c1Cc1c(O)ccc2ccccc12 | · | · | 20µM* | · | · | ·
SMILES | NTMT1 inhibitor | DRV1 agonist | FH mod | GALK inhibitor | TSG101-PTAP inh | B2AR arrestin ag
COc1ccccc1NC(=O)COC(=O)CC(C)(C)CC1=NS(=O)(=O)c2ccccc2N1 | -3% | ? | 0% | 0% | i | ?
COc1ccc(-c2nc3c(c(SCC(=O)Nc4cccc(O)c4)n2)Cc2c(CO)cnc(C)c2O3)cc1 | 45µM* | -5 | ? | -1% | i | i
CC(C)c1c(-c2ccccc2)nc2c(C#N)c[nH]n2c1=O | 16% | · | · | · | · | ·
COc1ccccc1NC(=O)c1c(NCc2ccc(OC)c(OC)c2OC)sc2c1CCC2 | ? | -16 | -2% | 2% | i | i
CCN(CC)CCOc1ccc(C(O)(Cc2ccc(Cl)cc2)c2ccc(C)cc2)cc1 (centres undefined) | -29%[57.5 µM] | 63* | -13%[53.3 µM] | · | · | ·
Cc1ccc(NC(=O)CCNS(=O)(=O)c2cccc3nsnc23)cc1 | 11% | -25 | -12% | 4% | i | i
O=C(NC1CCCc2c1cnn2-c1ccc(F)cc1F)c1cccc(=O)[nH]1 (centres undefined) | 13% | · | · | · | · | ·
CC(C)c1cc(C(C)C)c(CC(=O)NS(=O)(=O)Oc2c(C(C)C)cccc2C(C)C)c(C(C)C)c1 | 40µM*! | · | -22% | · | · | ·
CC1=CC(=O)C(C(C)C)=C/C1=N/OC(=O)c1ccccc1C | ? | · | -13% | · | · | ·
COc1cccc(CN(C(=O)c2oc3cc(C)ccc3c2C)C2CCS(=O)(=O)C2)c1 (centres undefined) | 4% | -30 | 32µM* | 0% | i | ?
CCC1CCc2nc3sc(C(=O)Nc4ccc(F)c(F)c4)c(N)c3cc2C1 (centres undefined) | ? | 5 | 1% | 4% | i | i
NC(N)=NN=C(/C=C/c1ccc([N+](=O)[O-])o1)/C=C/c1ccc([N+](=O)[O-])o1 | 40µM* | -26 | -4%[53.3 µM] | · | · | ·
COC(C(=O)N1Cc2[nH]nc(NC(=O)c3ccc(N4CCN(C)CC4)cc3)c2C1)c1ccccc1 (centres undefined) | 14%[57.5 µM] | · | -9% | · | · | ·
CCCCCCCC/C=C\CCCCCCCC(=O)NCc1ccc(O)c(OC)c1 | -1%[57.5 µM] | 75*! | ? | · | · | ·
Fc1cc(Nc2nc(-c3ccncc3)nc3ccccc23)ccc1-c1ccncc1 | -1% | · | · | · | · | ·

Screening results from PubChem.
